Source: PubChem BioAssay
An excerpt weighted towards active compounds, which were near 3% of everything screened.
SENP8 block-1 = blocks the human protease SENP8; Q96LD8; purified SENP8, Z-RLRGG-aminoluciferin cleavage, luminescence; inhibition, % at 10 µM; 330,000 tested, 1.2% active; AID 2540; in the data active = inhibition above about 50%
Target sequence (Q96LD8 whole entry, looked up): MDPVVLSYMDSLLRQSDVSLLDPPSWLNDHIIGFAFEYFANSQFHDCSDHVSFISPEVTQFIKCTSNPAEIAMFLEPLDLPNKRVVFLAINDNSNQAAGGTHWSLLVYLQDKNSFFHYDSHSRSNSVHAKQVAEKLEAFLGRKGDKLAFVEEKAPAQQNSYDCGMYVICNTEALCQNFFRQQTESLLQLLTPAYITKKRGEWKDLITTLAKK
SENP7 block = blocks the human protease SENP7; Q9BQF6; recombinant SENP7, Z-RLRGG-aminoluciferin luminescence, 40 min; inhibition, % at 5 µM; 330,000 tested, 1.5% active;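 active = inhibition above about 50% at the single test dose, limit read from the data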
SENP8 block-2 = inhibitors of human SENP8 protease; Q96LD8; recombinant SENP8, Nedd8 substrate fluorescence; inhibition, % at 20 µM; 360,000 tested, 0.64% active; in the data active = inhibition mostly above about 40%, no sharp cut-off; inactive = mostly below about 27%
SENP6 inh = SENP6 protease inhibition | 330,000 tested, 1.8% active | Q9GZR1 | Recombinant SENP6 catalytic domain, aminoluciferin luminescence | inhibition, % at 10 µM;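 active = inhibition above about 50% at the single tested dose, limit read from the data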
Target sequence (Q9GZR1 628-1112 limits assumed): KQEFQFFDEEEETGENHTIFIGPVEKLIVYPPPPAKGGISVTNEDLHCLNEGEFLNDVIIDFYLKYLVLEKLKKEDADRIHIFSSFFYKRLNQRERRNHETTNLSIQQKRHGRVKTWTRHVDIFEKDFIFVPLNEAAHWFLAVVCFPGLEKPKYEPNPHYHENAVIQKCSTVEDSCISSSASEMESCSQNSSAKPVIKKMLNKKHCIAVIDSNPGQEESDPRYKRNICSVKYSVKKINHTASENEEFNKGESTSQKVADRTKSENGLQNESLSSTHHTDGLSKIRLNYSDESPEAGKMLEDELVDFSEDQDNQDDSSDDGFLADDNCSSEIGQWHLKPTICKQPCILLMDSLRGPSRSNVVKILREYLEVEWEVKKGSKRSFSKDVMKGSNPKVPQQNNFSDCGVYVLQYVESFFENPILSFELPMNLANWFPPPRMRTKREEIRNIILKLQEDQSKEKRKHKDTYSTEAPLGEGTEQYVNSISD
C8 TRAIL sens = caspase-8 TRAIL sensitization. 360,000 tested, 1% active. inhibition (viability loss, TRAIL sensitization), % at 10 µM. NB7+C8 cells + TRAIL, ATPlite viability luminescence;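 active = compounds causing at least 50% loss of cell viability in the single-dose screen, relative to plate controls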
PPC-1+TRAIL kill = PPC-1 cancer cell killing with TRAIL present | 220,000 tested, 0.41% active | PPC-1 cells + TRAIL, ATPLite viability luminescence | AID 1443 | cell killing (% activity), % at 4 µM or 5 µM;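 active = cell killing above 50% in the first pass at 4 µM, then a duplicate retest at 5 µM averaging 50% or more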
SENP8 confirm = confirmation of human SENP8 protease inhibitors; Recombinant SENP8, Z-RLRGG-aminoluciferin luminescence, 60 min; 6,200 tested, 40% active; AID 488912; shares compounds with SENP7 block; inhibition, % at 12.5 µM;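 active = mean inhibition across replicates above about 50%, limit read from the data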
SENP6 confirm = confirmation of human SENP6 protease inhibitors; 6,200 tested, 58% active; shares compounds with SENP7 block; recombinant SENP6, Z-RLRGG-aminoluciferin luminescence; AID 488915; inhibition, % at 12.5 µM
SENP7 confirm = human SENP7 inhibition, confirmed; inhibition, % at 12.5 µM; 6,200 tested, 69% active; shares compounds with SENP7 block; recombinant SENP7, Z-RLRGG-aminoluciferin luminescence, 40 min; AID 488917
Casp3 SENP sel = inhibits human caspase-3 in SENP selectivity test; AID 488918; shares compounds with SENP7 block; 6,200 tested, 60% active; inhibition, % at 12.5 µM; purified caspase-3, Z-DEVD-aminoluciferin luminescence, 60 min;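 active = mean inhibition above about 50%, limit read from the data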
Luc interf = counter-screen for SENP inhibitors: luminescence interference; 6,200 tested, 39% active; AID 488919; Pre-incubated SENP8/Z-RLRGG-aminoluciferin, luciferase luminescence interference; inhibition, % at 12.5 µM; shares compounds with SENP7 block;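 active = mean inhibition above about 50% when retested at one dose, limit read from the data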
Hits are given with their value; 0 = inactive; - = not tested or not shown.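 Rule for the calls, unless noted: active = mean inhibition above about 50% in the one-dose retest (limit read from the data); inactive = the rest.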

SMILES | SENP8 block-1 | SENP7 block | SENP8 block-2 | SENP6 inh | C8 TRAIL sens | PPC-1+TRAIL kill | SENP8 confirm | SENP6 confirm | SENP7 confirm | Casp3 SENP sel | Luc interf
O=C(NCc1ccc(F)cc1)c1cc(C2CCCN(C(=O)CCCc3ccccc3)C2)on1 (stereo unspecified) | - | - | 0 | - | 0 | - | - | - | - | - | -
Cc1oc(-c2ccccc2)nc1C(=O)OCC(=O)NC(C)c1ccccc1 (stereo unspecified) | 0 | 0 | 0 | 0 | 0 | - | - | - | - | - | -
CC1=NN(c2ccc(Br)cc2)C(=O)/C1=C/c1cccs1 | 0 | 70 | 43 | 75 | 0 | 0 | 0 | 0 | 0 | 0 | 0
COc1ccc(-c2[nH]n(-c3ccc([N+](=O)[O-])cc3)c(=O)c2C=NCc2ccc(F)cc2)cc1 | 0 | 0 | 0 | 0 | 0 | 0 | - | - | - | - | -
CCSC1=N/C(=C\c2ccc(-c3ccccc3[N+](=O)[O-])o2)C(=O)S1 | 0 | 0 | 0 | 50 | 0 | 0 | 0 | 0 | 0 | 0 | 0
CCOC(=O)c1c(NC(=O)CN2CCN(c3ccc(Cl)cc3)CC2)sc(C)c1C | 0 | 55 | 0 | 0 | 0 | 0 | 0 | 0 | 0 | 0 | 0
CCOC(=O)C1=C(Nc2ccc(OC)cc2)OCC1=O | 0 | 0 | 0 | 0 | 0 | 0 | - | - | - | - | -
CCOC(=O)CC(=O)CSc1nc2ccc(C)cc2cc1C#N | 0 | 0 | 0 | 0 | 0 | 0 | - | - | - | - | -
S=C(Nc1ccc2nsnc2c1)N1CCCCCC1 | 89 | 53 | 0 | 93 | 0 | - | 0 | 0 | 0 | 0 | 58
CCC(C)NC(=O)C1CCN(C(=O)N(C)C)CC1 (stereo unspecified) | 0 | 102 | 0 | 0 | 0 | 0 | 0 | 0 | 0 | 0 | 0
Cc1cc(S(=O)(=O)Nc2ccc3cn[nH]c3c2)c(C)cc1Cl | 0 | 0 | 0 | 0 | 0 | - | - | - | - | - | -
COC(=O)c1cccc(NC(=O)c2onc3c2CCCC3)c1 | 76 | 79 | 0 | 92 | 0 | 0 | 0 | 0 | 79 | 61 | 65
O=C(Nc1ccc(F)cc1)Nc1ccc(N2CCOCC2)c2nonc12 | 0 | 57.3 | 0 | 0 | 0 | 0 | 0 | 0 | 0 | 0 | 0
CCCc1cc(=O)[nH]c(SCC(=O)N2c3ccccc3NC(=O)C2(C)C)n1 | 0 | 0 | 0 | 0 | 0 | - | - | - | - | - | -
CC1CCN(C(=O)CSc2nc3c(c(=O)n2C)SC(C)C3)CC1 (stereo unspecified) | 0 | 0 | 0 | 0 | 0 | - | - | - | - | - | -
Cc1cc(C)nc(Nc2nc(C(N)Cc3ccc(C(F)(F)F)cc3)cs2)n1 (stereo unspecified) | - | - | 0 | - | 0 | - | - | - | - | - | -
Nc1ccc2nc(-c3ccccn3)[nH]c2c1 | 0 | 52.4 | 0 | 51.5 | 0 | 0 | 0 | 50.6 | 79.2 | 81.9 | 0
Cc1onc(-c2c(Cl)cccc2Cl)c1C(=O)c1ccccc1 | 0 | 0 | 0 | 0 | 0 | 0 | - | - | - | - | -
O=C1C(c2ccccc2)=[N+]([O-])c2ccccc21 | 0 | 0 | 0 | 64.2 | 0 | - | 55.0 | 68.9 | 74.9 | 61.4 | 0
CCCOc1cccc(C(=O)Nc2ccc3c(c2)OCCO3)c1 | 53 | 66 | 0 | 77 | 52 | - | 69 | 67 | 86 | 59 | 55
COc1ccc(C)cc1NC(=O)COC(=O)c1ccc2c(c1)OCO2 | 0 | 0 | 0 | 0 | 0 | - | - | - | - | - | -
c1ccc(-c2ccccc2-c2nc(-c3cccnc3)no2)cc1 | 0 | 0 | 0 | 0 | 0 | 0 | - | - | - | - | -
Cc1ccccc1NC(C)C(=O)N/N=C/c1ccccc1OCc1cccc(Br)c1 (stereo unspecified) | 0 | 0 | 0 | 0 | 0 | 0 | - | - | - | - | -
CC(=O)c1sc(NC(=O)c2cnc(Cl)c(Cl)c2)nc1C | 77 | 66 | 0 | 84 | 0 | - | 0 | 54 | 0 | 91 | 82
O=C(NNC(=O)c1cccc2ccccc12)c1cccc(Cl)c1 | - | - | 0 | - | 0 | - | - | - | - | - | -
SMILES | SENP8 block-1 | SENP7 block | SENP8 block-2 | SENP6 inh | C8 TRAIL sens | PPC-1+TRAIL kill | SENP8 confirm | SENP6 confirm | SENP7 confirm | Casp3 SENP sel | Luc interf
Cc1nc(NC(=O)c2cccs2)ccc1Br | 69.8 | 80.6 | 0 | 0 | 0 | 0 | 81.9 | 81.5 | 95.1 | 80.2 | 69.5
CCOC(=O)C1CCCN(S(=O)(=O)c2cc(Br)cc3c2N(C(=O)CC)CC3)C1 (stereo unspecified) | 0 | 0 | 0 | 0 | 0 | - | - | - | - | - | -
CCOC(=O)c1[nH]c2ccc(C)cc2c1N | 0 | 0 | 0 | 50 | 0 | 0 | 54 | 54 | 88 | 82 | 72
Cc1ccc(/C=C/C2=NN(C)C(=O)CC2)cc1 | 76 | 86 | 0 | 0 | 53 | 0 | 75 | 81 | 98 | 93 | 62
CCCCNC(=O)C(NC(=O)Cc1cc(C(F)(F)F)cc(C(F)(F)F)c1)C(=O)c1ccccc1 (stereo unspecified) | - | - | 0 | - | 0 | - | - | - | - | - | -
O=C(c1cccs1)N1CCc2ccccc21 | 0 | 61 | 0 | 60 | 0 | 0 | 0 | 0 | 80 | 76 | 59
CCOC(=O)c1cc2c(OC)c(OC)ccc2c2[nH]cc(C#N)c(=O)c12 | - | - | 0 | - | 0 | - | - | - | - | - | -
COc1ccc(NC(=O)c2scc(S(=O)(=O)C(C)C)c2N)cc1 | 59 | 86 | 0 | 66 | 0 | 0 | 68 | 66 | 89 | 82 | 68
Cc1cc(N2CCN(C)CC2)nc2ccc(NC(=S)N3CCN(c4cccc(Cl)c4)CC3)cc12 | 0 | 0 | 0 | 0 | 0 | 0 | - | - | - | - | -
O/N=C/c1cccc[n+]1CCCCCC[n+]1ccccc1/C=N/O | 0 | 0 | 0 | 0 | 0 | - | - | - | - | - | -
Cc1cccc(-c2nc3ccccc3c(=O)[nH]2)c1 | 0 | 0 | 0 | 0 | 0 | - | - | - | - | - | -
COc1cccc2cc(C(=O)c3ccccc3)oc12 | 60.6 | 62.0 | 0 | 72.9 | 0 | 0 | 0 | 59.5 | 84.3 | 60.7 | 64.0
Cc1ccc(S(=O)(=O)Oc2ccccc2/C=N/NC(N)=S)cc1 | 0 | 70 | 0 | 0 | 0 | 0 | 0 | 0 | 0 | 0 | 0
c1ccc(-c2onc3cc4c(cc23)OCCO4)cc1 | 78 | 76 | 0 | 89 | 0 | 0 | 0 | 92 | 101 | 86 | 92
CCC(C)c1ccccc1N=Cc1ccc2c(c1)OCO2 (stereo unspecified) | 0 | 0 | 0 | 0 | 0 | - | - | - | - | - | -
CCCc1nnc(NS(=O)(=O)c2ccc(C)cc2)o1 | - | - | 0 | - | 0 | - | - | - | - | - | -
O=C(Nc1ccc2nsnc2c1)N1CCCCC1 | 0 | 0 | 0 | 0 | 0 | 0 | - | - | - | - | -
COC(=O)CN1C(=O)[C@H]2[C@@H](/C=C/c3ccccc3)N3C(=O)CN(Cc4ccccc4)C(=O)[C@@]3(C)[C@H]2C1=O | 0 | 0 | 0 | 0 | 0 | - | - | - | - | - | -
Cn1c(=O)cc2c3c(c(N4CCCCC4)ccc31)C(=O)c1ccccc1-2 | 0 | 0 | 0 | 0 | 0 | 0 | - | - | - | - | -
Cc1nc(Cl)cc(N/N=C/c2ccc(O)cc2)n1 | 89 | 91 | 0 | 87 | 0 | - | 90 | 90 | 99 | 90 | 87
C/C(=N\NC(=O)c1cccc(O)c1)c1ccc(NC(=O)Cc2ccccc2)cc1 | 0 | 0 | 0 | 0 | 0 | - | - | - | - | - | -
Cc1[nH]n(C(N)=S)c(=O)c1N=Nc1cccc(Cl)c1 | 89 | 72 | 0 | 91 | 0 | - | 0 | 0 | 0 | 0 | 0
